The full data set covers some 8,800 targets. This sample favours those with a hit. About 0.5% of all pairs of compound and target were hits. Unmarked numbers belong to inactive results.
Key:
Assay in all cases: log2 fold change, soluble protein after heating vs DMSO (PISA); higher = thermal stabilisation; K562 lysate, 10 uM; active = over 0.2 and 3.5 SD of the protein, either way, in both replicates (recomputed)
[1] = compound: CCCS(=O)(=O)Nc1ccc(F)c(C(=O)c2c[nH]c3ncc(-c4ccc(Cl)cc4)cc23)c1F [vemurafenib]
Method in brief: (§1)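 Following dounce homogenisation of K562 pellets in PBS pH 7.4 with 1 mM MgCl2, crude extract at 1 mg/mL protein was incubated for 30 min with 10 μM compound. Aliquots were then heated for 3 min over 48°C-58°C and pooled, NP-40 was added to 0.5% at 4°C, and soluble protein was recovered as the supernatant at 21,000xg for 90 min. Channel-sum-equalised TMTpro 16plex LC-MS/MS quantified this protein. Each value, from duplicates, is a log-two fold change in thermal stability relative to solvent controls.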

[2] = compound: CCCS(=O)(=O)Nc1ccc(F)c(C(=O)c2c[nH]c3ncc(Cl)cc23)c1F
Method in brief: as §1

[3] = compound: CCN(CCCOc1ccc2c(Nc3cc(CC(=O)Nc4cccc(F)c4)[nH]n3)ncnc2c1)CCOP(=O)(O)O [barasertib]
Method in brief: as §1

[4] = compound: CC[C@@H]1C(=O)N(C)c2cnc(Nc3ccc(C(=O)NC4CCN(C)CC4)cc3OC)nc2N1C1CCCC1
Method in brief: as §1

[5] = compound: CC[C@@H]1C(=O)N(C)c2cnc(Nc3ccc(C(=O)N[C@H]4CC[C@H](N5CCN(CC6CC6)CC5)CC4)cc3OC)nc2N1C(C)C [volasertib]
Method in brief: as §1

[6] = compound: CCn1c(C(=O)N(C2CC2)C2CC2)cc2c3c(ncn3C)c(Nc3cc(C)n(C)n3)nc21
Method in brief: as §1

[7] = compound: CCn1cc(-c2ccnc3[nH]c(-c4cccc(CN(C)C)c4)cc23)c(-c2ccc(NC(=O)N(C)C)cc2)n1
Method in brief: as §1

[8] = compound: CN1CCC(CNc2ccc3ncc(-c4cccc(OC(F)(F)F)c4)n3n2)CC1
Method in brief: as §1

[9] = compound: CN1CCN(CCOc2cc(OC3CCOCC3)c3c(Nc4c(Cl)ccc5c4OCO5)ncnc3c2)CC1 [saracatinib]
Method in brief: as §1

[10] = compound: CN1CCN(c2nc(C3=C(c4c[nH]c5ccccc45)C(=O)NC3=O)c3ccccc3n2)CC1 [sotrastaurin]
Method in brief: as §1

Chain of UniProt P22676 (P22676 whole entry, looked up): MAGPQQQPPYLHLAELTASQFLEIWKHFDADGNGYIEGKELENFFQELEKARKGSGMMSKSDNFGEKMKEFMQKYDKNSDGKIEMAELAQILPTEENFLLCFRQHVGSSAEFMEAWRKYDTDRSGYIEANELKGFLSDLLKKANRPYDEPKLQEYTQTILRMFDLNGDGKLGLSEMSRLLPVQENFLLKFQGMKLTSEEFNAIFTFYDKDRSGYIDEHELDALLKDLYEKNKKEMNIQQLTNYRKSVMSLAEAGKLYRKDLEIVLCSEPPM
Chain of UniProt Q8TDI0 (Q8TDI0 whole entry, looked up): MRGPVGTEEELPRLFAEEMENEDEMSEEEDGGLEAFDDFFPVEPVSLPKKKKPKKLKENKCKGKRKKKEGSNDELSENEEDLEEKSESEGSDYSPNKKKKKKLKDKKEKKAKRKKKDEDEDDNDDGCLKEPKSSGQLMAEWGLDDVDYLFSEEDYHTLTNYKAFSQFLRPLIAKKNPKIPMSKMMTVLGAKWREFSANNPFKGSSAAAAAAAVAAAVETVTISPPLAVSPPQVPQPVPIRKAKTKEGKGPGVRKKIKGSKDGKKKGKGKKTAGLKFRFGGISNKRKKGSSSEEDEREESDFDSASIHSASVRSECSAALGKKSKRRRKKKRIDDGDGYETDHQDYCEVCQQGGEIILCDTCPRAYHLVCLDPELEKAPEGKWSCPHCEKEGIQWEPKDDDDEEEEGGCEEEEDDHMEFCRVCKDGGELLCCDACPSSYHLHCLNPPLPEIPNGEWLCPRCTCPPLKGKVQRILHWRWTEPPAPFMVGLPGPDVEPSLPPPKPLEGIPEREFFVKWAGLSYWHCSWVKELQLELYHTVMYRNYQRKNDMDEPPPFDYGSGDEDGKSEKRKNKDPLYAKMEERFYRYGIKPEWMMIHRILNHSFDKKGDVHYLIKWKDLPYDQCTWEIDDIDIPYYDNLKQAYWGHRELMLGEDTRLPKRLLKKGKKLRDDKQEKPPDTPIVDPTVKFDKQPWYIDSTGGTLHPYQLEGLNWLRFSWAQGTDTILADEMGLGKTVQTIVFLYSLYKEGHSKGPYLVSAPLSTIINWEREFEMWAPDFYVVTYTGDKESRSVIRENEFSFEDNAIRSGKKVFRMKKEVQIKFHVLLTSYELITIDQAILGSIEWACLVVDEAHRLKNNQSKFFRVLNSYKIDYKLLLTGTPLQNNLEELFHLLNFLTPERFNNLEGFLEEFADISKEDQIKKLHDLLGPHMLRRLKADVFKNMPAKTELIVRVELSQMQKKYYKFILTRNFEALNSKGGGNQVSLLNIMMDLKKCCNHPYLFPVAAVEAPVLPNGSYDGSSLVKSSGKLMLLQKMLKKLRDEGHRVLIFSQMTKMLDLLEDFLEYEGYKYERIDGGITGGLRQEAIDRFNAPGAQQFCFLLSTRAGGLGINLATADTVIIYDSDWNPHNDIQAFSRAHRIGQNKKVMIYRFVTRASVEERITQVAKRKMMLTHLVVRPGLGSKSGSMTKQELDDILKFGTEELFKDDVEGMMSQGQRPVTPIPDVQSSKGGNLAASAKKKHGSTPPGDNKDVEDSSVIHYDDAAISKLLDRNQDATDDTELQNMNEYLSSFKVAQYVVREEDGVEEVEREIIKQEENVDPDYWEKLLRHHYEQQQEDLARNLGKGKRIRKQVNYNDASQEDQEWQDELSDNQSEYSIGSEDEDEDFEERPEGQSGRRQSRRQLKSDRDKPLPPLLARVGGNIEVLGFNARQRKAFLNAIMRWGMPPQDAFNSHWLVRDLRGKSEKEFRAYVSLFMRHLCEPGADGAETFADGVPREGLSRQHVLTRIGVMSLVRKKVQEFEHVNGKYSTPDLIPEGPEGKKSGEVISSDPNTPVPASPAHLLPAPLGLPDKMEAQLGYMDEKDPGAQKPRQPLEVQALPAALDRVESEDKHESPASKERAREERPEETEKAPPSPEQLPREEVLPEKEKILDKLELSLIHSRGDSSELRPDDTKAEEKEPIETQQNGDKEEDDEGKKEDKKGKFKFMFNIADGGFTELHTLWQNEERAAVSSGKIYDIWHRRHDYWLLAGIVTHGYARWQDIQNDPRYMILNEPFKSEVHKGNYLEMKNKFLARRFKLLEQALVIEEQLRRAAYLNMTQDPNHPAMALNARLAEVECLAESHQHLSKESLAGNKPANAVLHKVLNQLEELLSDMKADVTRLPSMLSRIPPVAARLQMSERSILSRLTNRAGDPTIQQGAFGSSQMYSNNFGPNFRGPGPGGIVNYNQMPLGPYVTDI
Chain of UniProt O76039 (O76039 whole entry, looked up): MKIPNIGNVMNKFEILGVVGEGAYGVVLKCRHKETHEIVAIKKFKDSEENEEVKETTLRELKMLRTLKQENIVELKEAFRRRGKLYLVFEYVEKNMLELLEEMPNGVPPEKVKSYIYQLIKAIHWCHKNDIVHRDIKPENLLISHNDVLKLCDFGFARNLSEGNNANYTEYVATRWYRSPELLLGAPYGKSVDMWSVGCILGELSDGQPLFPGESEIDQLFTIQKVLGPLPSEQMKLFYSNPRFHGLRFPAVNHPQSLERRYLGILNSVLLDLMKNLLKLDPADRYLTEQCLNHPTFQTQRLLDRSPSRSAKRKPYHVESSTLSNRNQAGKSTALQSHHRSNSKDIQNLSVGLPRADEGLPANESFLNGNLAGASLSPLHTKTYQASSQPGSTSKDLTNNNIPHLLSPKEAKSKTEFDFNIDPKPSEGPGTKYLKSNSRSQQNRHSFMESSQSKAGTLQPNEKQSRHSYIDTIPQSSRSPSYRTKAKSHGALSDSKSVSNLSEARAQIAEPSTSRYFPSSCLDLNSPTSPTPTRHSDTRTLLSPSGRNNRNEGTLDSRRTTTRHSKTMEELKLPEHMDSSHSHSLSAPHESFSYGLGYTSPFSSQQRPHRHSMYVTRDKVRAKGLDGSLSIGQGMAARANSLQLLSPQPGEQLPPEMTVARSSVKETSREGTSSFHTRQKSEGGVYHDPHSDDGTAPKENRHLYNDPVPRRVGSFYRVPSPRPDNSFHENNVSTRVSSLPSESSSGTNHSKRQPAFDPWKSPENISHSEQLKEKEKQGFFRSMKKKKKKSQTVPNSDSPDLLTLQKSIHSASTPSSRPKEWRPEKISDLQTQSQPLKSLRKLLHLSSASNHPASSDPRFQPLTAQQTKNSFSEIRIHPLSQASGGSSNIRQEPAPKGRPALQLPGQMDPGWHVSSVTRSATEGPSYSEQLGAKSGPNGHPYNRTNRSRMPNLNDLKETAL
Chain of UniProt Q13554 (Q13554 whole entry, looked up): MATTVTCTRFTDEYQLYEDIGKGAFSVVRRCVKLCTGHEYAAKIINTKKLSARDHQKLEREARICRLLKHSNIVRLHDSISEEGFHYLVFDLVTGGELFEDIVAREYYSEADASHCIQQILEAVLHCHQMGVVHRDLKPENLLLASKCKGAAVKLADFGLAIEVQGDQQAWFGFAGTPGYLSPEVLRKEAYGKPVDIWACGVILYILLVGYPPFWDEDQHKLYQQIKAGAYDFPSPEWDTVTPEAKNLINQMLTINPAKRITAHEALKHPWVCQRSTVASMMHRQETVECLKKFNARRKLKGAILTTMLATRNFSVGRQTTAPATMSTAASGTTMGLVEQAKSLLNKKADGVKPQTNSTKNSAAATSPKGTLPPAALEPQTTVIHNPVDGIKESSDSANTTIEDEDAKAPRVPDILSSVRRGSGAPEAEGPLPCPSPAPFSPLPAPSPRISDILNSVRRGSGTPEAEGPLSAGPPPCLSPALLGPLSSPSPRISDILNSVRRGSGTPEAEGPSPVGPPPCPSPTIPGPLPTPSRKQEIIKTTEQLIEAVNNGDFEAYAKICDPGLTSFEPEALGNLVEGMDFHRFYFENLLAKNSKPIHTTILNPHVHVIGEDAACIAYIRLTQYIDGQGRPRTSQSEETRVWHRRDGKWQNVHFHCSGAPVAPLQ
Chain of UniProt P08962 (P08962 whole entry, looked up): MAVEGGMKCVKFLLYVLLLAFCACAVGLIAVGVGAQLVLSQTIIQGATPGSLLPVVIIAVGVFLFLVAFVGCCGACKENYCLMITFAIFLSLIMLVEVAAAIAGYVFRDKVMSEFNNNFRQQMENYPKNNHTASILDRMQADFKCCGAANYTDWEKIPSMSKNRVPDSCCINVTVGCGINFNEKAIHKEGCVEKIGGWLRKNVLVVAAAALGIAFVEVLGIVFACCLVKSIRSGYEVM
Chain of UniProt Q6P1S2 (Q6P1S2 whole entry, looked up): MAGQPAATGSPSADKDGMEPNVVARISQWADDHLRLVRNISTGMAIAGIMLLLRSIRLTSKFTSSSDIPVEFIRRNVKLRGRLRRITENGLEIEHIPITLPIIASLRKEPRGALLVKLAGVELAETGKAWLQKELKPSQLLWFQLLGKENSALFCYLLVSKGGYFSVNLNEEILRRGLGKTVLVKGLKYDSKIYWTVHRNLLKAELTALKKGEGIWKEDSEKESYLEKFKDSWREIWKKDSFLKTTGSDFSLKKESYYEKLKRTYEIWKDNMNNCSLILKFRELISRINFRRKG
Chain of UniProt Q00537 (Q00537 whole entry, looked up): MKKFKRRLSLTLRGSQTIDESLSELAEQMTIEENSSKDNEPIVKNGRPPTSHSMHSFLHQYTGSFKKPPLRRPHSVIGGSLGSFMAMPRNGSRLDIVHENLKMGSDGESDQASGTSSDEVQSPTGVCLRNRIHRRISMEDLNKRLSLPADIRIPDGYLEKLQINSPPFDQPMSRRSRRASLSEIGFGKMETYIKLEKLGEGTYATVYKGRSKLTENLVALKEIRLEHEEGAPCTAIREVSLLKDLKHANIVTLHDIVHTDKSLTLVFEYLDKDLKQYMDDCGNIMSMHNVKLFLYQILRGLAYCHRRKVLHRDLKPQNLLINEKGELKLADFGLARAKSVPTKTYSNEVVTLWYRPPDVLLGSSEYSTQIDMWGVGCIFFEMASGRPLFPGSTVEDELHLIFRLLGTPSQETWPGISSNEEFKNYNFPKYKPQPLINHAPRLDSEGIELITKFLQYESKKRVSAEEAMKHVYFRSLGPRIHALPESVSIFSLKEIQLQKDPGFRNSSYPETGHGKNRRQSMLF
Chain of UniProt A8MTT3 (A8MTT3 whole entry, looked up): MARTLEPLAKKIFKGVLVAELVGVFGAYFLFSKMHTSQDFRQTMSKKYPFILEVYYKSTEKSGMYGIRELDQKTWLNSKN

| Target | log2 fold change [1] | log2 fold change [2] | log2 fold change [3] | log2 fold change [4] | log2 fold change [5] | log2 fold change [6] | log2 fold change [7] | log2 fold change [8] | log2 fold change [9] | log2 fold change [10] |
| --- | --- | --- | --- | --- | --- | --- | --- | --- | --- | --- |
| CALB2 (UniProt P22676) | 0.064 | 0.046 | 0.375 (active) | -0.036 | 0.017 | 0.023 | -0.065 | 0.066 | -0.008 | -0.061 |
| CD80 (UniProt P33681) | 0.115 | -0.113 | – | 0.063 | -0.001 | -0.011 | 0.239 | -0.177 | -0.069 | 0.032 |
| CAMKK2 (UniProt Q96RR4) | -0.07 | -0.026 | 0.003 | 0.176 | 0.075 | 0.057 | 0.003 | 0.002 | -0.017 | 0.069 |
| CDKN1C (UniProt P49918) | -0.275 | -0.003 | -0.041 | 0.027 | -0.066 | 0.019 | 0.073 | 0.03 | -0.14 | -0.054 |
| CAPNS1 (UniProt K7ES78) | 0.143 | -0.07 | – | – | 0.033 | 0.076 | – | – | 0.12 | -0.071 |
| CD63 (UniProt P08962) | -0.079 | 0.084 | 0.037 | -0.036 | 0.023 | -0.011 | -0.593 (active) | 0.175 | 0.073 | 0.057 |
| CDKL5 (UniProt O76039) | -0.131 | 0.041 | – | -0.149 | -0.035 | – | -0.091 | 0.088 | -0.122 | 0.048 |
| CCDC85B (UniProt Q15834) | -0.317 | 0.04 | -0.047 | 0.086 | 0.345 | 0.007 | 0.126 | -0.01 | 0.163 | -0.035 |
| CAMK2B (UniProt Q13554) | 0.011 | -0.058 | 0.014 | – | -0.145 | 0.022 | -0.021 | 0.049 | -0.077 | – |
| C1orf131 isoform 5 (UniProt Q8NDD1) | 0.034 | 0.026 | – | 0.148 | -0.029 | -0.042 | -0.242 | 0.095 | -0.009 | 0.017 |
| CEP128 (UniProt Q6ZU80) | -0.025 | – | 0.124 | -0.132 | – | 0.375 | -1.27 (active) | 0.369 | 0.07 | – |
| BTK isoform 2 (UniProt Q06187) | -0.014 | 0.013 | 0.128 | – | -0.106 | 0.01 | -0.147 | 0.053 | 0.058 | -0.026 |
| CDC40 (UniProt O60508) | 0.01 | 0.013 | -0.016 | -0.105 | -0.001 | 0.034 | -0.006 | 0.046 | -0.056 | -0.049 |
| BCKDK (UniProt O14874) | -0.036 | 0.002 | -0.028 | 0.203 | -0.037 | 0.067 | -0.033 | 0.059 | 0.031 | 0.028 |
| CCDC186 (UniProt Q7Z3E2) | -0.007 | 0.069 | -0.029 | 0.069 | 0.031 | 0.019 | 0.332 (active) | -0.033 | -0.003 | -0.054 |
| CARS isoform 3 (UniProt P49589) | 0.011 | 0.004 | -0.032 | -0.01 | -0.052 | 0.02 | 0.004 | -0.029 | 0.005 | 0.041 |

| Target | log2 fold change [1] | log2 fold change [2] | log2 fold change [3] | log2 fold change [4] | log2 fold change [5] | log2 fold change [6] | log2 fold change [7] | log2 fold change [8] | log2 fold change [9] | log2 fold change [10] |
| --- | --- | --- | --- | --- | --- | --- | --- | --- | --- | --- |
| CANX (UniProt D6RHJ3) | -0.033 | -0.04 | – | – | 0.017 | – | – | – | – | – |
| CHD1L (UniProt Q86WJ1) | 0.033 | 0.011 | 0.062 | -0.029 | -0.09 | 0.024 | -0.053 | -0.054 | 0 | -0.001 |
| CALM2 (UniProt P0DP24) | 0.028 | 0.011 | 0.564 (active) | 0.038 | 0.024 | -0.079 | -0.22 | 0.237 | 0.029 | 0 |
| CEBPZOS (UniProt A8MTT3) | 0.031 | -0.026 | – | -0.048 | -0.007 | 0.024 | -0.176 | 0.041 | 0.03 | -0.005 |
| ATF7IP2 (UniProt Q5U623) | 0.062 | -0.041 | 0.009 | – | 0.083 | -0.064 | -0.145 | 0.197 | – | 0.031 |
| AUH (UniProt Q13825) | 0.083 | -0.009 | 0.004 | 0.042 | -0.093 | 0 | 0.1 | 0 | -0.101 | 0.047 |
| CDKN2AIP (UniProt Q9NXV6) | 0.017 | 0.022 | -0.028 | 0.082 | -0.008 | -0.026 | -0.049 | 0.03 | -0.004 | 0.01 |
| CDK8 (UniProt P49336) | 0.065 | 0.138 | 0.002 | – | -0.083 | -0.011 | -0.134 | 0.045 | 0.109 | -0.001 |
| BRD3 (UniProt Q15059) | -0.046 | 0.038 | -0.087 | 0.451 (active) | 0.263 | – | -0.143 | 0.188 | 0.008 | -0.082 |
| CARD9 (UniProt Q9H257) | 0.03 | 0.026 | 0.008 | 0.068 | -0.001 | 0.011 | -0.036 | 0.013 | 0.014 | -0.01 |
| C3orf33 (UniProt Q6P1S2) | 0.295 | -0.043 | -0.04 | – | 0.063 | -0.056 | -0.823 (active) | 0.216 | 0.045 | 0.047 |
| CCDC47 (UniProt Q96A33) | 0.011 | 0.032 | 0.002 | 0.024 | 0.014 | 0.018 | -0.02 | -0.09 | -0.003 | 0.007 |
| BAHCC1 (UniProt Q9P281) | 0.11 | 0.004 | – | -0.247 | 0 | – | 0.415 | 0.219 | 0.025 | 0.127 |
| CHD5 (UniProt Q8TDI0) | -0.034 | 0.022 | 0.034 | 0.165 | -0.028 | -0.026 | 0.051 | -0.019 | 0.026 | 0.026 |
| CDK17 isoform 2 (UniProt Q00537) | -0.115 | – | 0.011 | -0.078 | – | -0.007 | 0.091 | -0.299 | -0.017 | 0.03 |
